Molecules are shown by their SMILES. Several values for one entry are separate records, joined by “and”; a condition that tells them apart may be missing. Equal values may be shown once. This is part of a sample that, as a whole, favours compounds with a hit. Of some 83,000 tested, about 20% had one in any assay.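 Cells were grown in 96-well plates and exposed to the test compound at a single concentration for 48 hours; results are reported as percent growth, with values below 10 considered active.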 Unmarked numbers belong to inactive results. Activity calls are given as the source filed them.

The experiment relates to MDA-MB-468 breast. Put plainly: NCI-60 one-dose screen, 48 h (100 = growth as untreated, 0 = no growth, -100 = all killed). The conditions noted are these: 10 µM unless noted.
With `COc1cc2c(cc1O)CCc1cc(O)cc(OC)c1-2`, the growth was 98%. For `Cc1c2cnccc2c(C)c2c1c1cc(C#N)ccc1n2C`, the growth is -46.9% (active). The same measure for `Clc1ccc(-c2nc3ccccc3s2)cc1Cl`: 110%. Next, `CC/C=C1/C(=O)C=C[C@@H]1C/C=C\CCCC(=O)O`: 73.5%.

`CNC(=O)Cc1nc(-c2cccc(NS(=O)(=O)c3c(F)cccc3F)c2F)c(-c2ccnc(Nc3ccccc3)n2)s1`: the growth is 104%. On to `NCCCCCNc1noc(Cc2c[nH]c3cc(Br)ccc23)n1`, for which the growth is 4.11% (active).

Regarding `CCN(CC)CCCC(C)NCCCNc1cccc2cccnc12` (stereo not given), the growth was 90%. `Cc1ccnc2c1ccc1c(C)ccnc12`: the growth is -17.8% (active).

With `C=C(C)[C@@H]1CC[C@]2(C(=O)N3CCN(C)CC3)CC[C@]3(C)[C@H](CC[C@@H]4[C@@]5(C)CC[C@H](OC(=O)c6ccccc6C(=O)O)C(C)(C)[C@@H]5CC[C@]43C)[C@@H]12`, the growth is 107%. Regarding `COc1cc2ncnc(Nc3ccc(C(=O)/C=C/c4ccc(C(F)(F)F)cc4F)cc3)c2cc1OC`, the growth was 107%. On to `CC/C=C\C[C@H](F)C/C=C1/C(=O)C=C[C@@H]1C/C=C\CCCC(=O)O`, for which the growth was 52.6%. Next, `N#Cc1nc(-c2ccc(F)cc2)oc1S(=O)(=O)N1CCCCC1`: 52.7%; `O=c1c2c([nH]c3ccccc13)CCCC2`: 88.2% and 14.6%; `COc1cc(NC(=O)Nc2cnc(Nc3ccc(N4CCOCC4)cc3)nc2Oc2cccc(OC)c2)cc(OC)c1`: 29.9%. For `O=C(COC(=O)[C@H](C[Se][Se]C[C@H](NC(=O)c1ccc(Br)cc1F)C(=O)OCC(=O)c1ccc(F)cc1)NC(=O)c1ccc(Br)cc1F)c1ccc(F)cc1`, the growth is -79.5% (active). Consider `C=C(C=O)[C@@H]1CC[C@]2(COC(C)=O)CC[C@]3(C)C(CC[C@@H]4[C@@]5(C)CC[C@H](OC(C)=O)C(C)(C)[C@@H]5CC[C@]43C)[C@@H]12` (stereo not given in full), for which the growth is 5.16% (active). The same measure for `Cc1ccc(-c2nc(N3CCN(C(=O)Nc4ccc(Cl)c(C(F)(F)F)c4)CC3)c3ccccc3n2)cc1`: 77.2%; for `C=C1C(=O)O[C@H]2[C@H]1CC/C(C(=O)NCCCCCCCCNC(=O)/C1=C/CC[C@@]3(C)O[C@H]3[C@H]3OC(=O)C(=C)[C@@H]3CC1)=C\CC[C@@]1(C)O[C@@H]21`: 35.7%. Next, `COCCOC(=O)COc1ccc(OC)cc1`: 95.6%; `N#Cc1c(-c2ccc(Cl)cc2)nc(N/N=C/c2cccc(Br)c2)nc1N1CCOCC1`: 76.7%.

On to `CCN1CCN(CCC(=O)Nc2cccc(-n3cc(-c4ccncc4)c(-c4ccc(Cl)c(OC)c4)n3)c2)CC1`, for which the growth was -2.3% (active). As for `Nc1ncnc2c1N=C(c1ccc(F)cc1)CC(c1cccc(Nc3ccnc4cc(Cl)ccc34)c1)N2` (stereo not given), the growth was 74.1%. Next, `NC1[C@H](c2c[nH]c3ccccc23)c2c([nH]c3ccccc23)[C@H]1c1c[nH]c2ccccc12` (stereo not given in full): 106%. `CCCCCN1CCN(C(CC(=O)c2ccccc2)C(=O)c2ccccc2)CC1` (stereo not given): the growth is 103%. Next, `O=C(/C=C/C12c3ccccc3C(c3ccccc31)C1C(=O)N(c3ccccc3)C(=O)C12)c1ccc(Cl)cc1` (stereo not given): 3.08% (active); `CCN(CCNc1ccc(C)c2sc3ccccc3c(=O)c12)CC(C)(C)O`: 26%; `CC[C@H](C)[C@H](NC(=O)[C@H](CCCNC(=N)N)NC(=O)[C@H](Cc1c[nH]c2ccccc12)NC(=O)[C@@H](NC(=O)[C@H](CCCCN)NC(=O)[C@H](CCCCN)NC(=O)[C@@H](NC(=O)[C@@H](NC(=O)[C@@H](NC(=O)[C@H](CCCCN)NC(=O)[C@H](Cc1ccccc1)NC(=O)[C@H](CCCCN)NC(=O)[C@H](CCCCN)NC(=O)[C@H](Cc1ccccc1)NC(=O)[C@@H](NC(=O)[C@@H](N)CCCCN)[C@@H](C)CC)[C@@H](C)O)[C@@H](C)CC)[C@@H](C)CC)C(C)C)C(=O)N[C@@H](Cc1ccccc1)C(=O)NCC(=O)N[C@@H](CCCNC(=N)N)C(=O)N[C@@H](Cc1ccccc1)C(N)=O`: 28.8%.

Turning to `C/C(=N\NC(=O)Cn1c(-c2ccc(S(C)(=O)=O)cc2)nc2ccccc21)c1ccc(Cl)cc1`, the growth was 98.3%. Turning to `COc1ccc2c(c1)OC(N)=C(C#N)C2c1ccc(F)c(F)c1` (stereo not given), the growth is -24.4% (active). The same measure for `O=C1CC2C=CCN2C=C1NC(=O)C1CCCCC1` (stereo not given): 96.2%; for `CCCCCCCC/C=C\CCCCCCCCOc1ccccc1CC(=O)NCC[N+]1(C)CCCC1`: 40.3%; for `CCCCN(CCCC)CCCOC(=O)c1ccc(N)cc1`: 47.5%. For the compound `Cc1nn(-c2cc(=O)[nH]c3ccc(Cl)cc23)c(N)c1C#N`, the growth is 111%.

Take `Cc1cccc(C)c1Nc1nnc(-c2ccc(F)cc2)o1`: the growth is 102%. Next, `Cc1cscc(C)c1=S`: 72.3%; `O=C(Nc1ccc(OS(=O)(=O)c2ccccc2)cc1)C1CCCCC1`: 103%. Next, `c1ccc(CNc2ncnc3ccc(-c4cnc5[nH]ncc5c4)cc23)cc1`: 50.7%; `COc1cc2c(c(OC)c1OC)-c1ccc(NNC(N)=S)c(=O)cc1[C@@H](NC(C)=O)CC2`: -14.2% (active); `Cc1nc2c(-c3cnc(N)nc3)nc(N3CCOCC3)nc2n1C(C)C`: -34.6% (active). In the case of `Clc1ccc(Cl)c(N=Cc2ccc3c(c2)OCO3)c1`, the growth is 113%.

The values are drawn from PubChem BioAssay (NCI).
